For nine compounds, growth results are on record in PubChem BioAssay (NCI).

Structures are written as SMILES. This is part of a sample that, as a whole, favours compounds with a hit. Of some 83,000 tested, about 20% had one in any assay.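 How to read the values: 0–100, growth inhibition (40 = 60% inhibited); 0, no net growth; -100 to 0, cell death (-40 = 40% of starting cells died; -100 = all dead).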 A number with no mark means an inactive call. Activity calls are given as the source filed them. Rule for the calls: active = growth percent below 10; inactive = the rest.

Some test systems named below: RPMI-8226 leukemia; OVCAR-8 ovarian; OVCAR-5 ovarian; OVCAR-4 ovarian; SK-OV-3 ovarian; IGROV1 ovarian; OVCAR-3 ovarian; HS 578T breast; NCI/ADR-RES ovarian; T-47D breast; BT-549 breast; MDA-MB-435 melanoma; SW-620 colon; MCF7 breast; HCT-116 colon; HCC-2998 colon; KM12 colon.
Assay in all cases: NCI-60 one-dose screen, 48 h (100 = growth as untreated, 0 = no growth, -100 = all killed)
Holding throughout (conditions): 10 µM unless noted

With `O=C1Nc2cc(Cl)ccc2/C1=C\c1c(-c2ccc(F)cc2)nc2ccccn12`, the growth was 45.8% in the experiment on RPMI-8226 leukemia; 34.5% in the experiment on OVCAR-8 ovarian; 43.2% in the experiment with OVCAR-5 ovarian; -2.19% (active) in the experiment on OVCAR-4 ovarian; -26.3% (active) with SK-OV-3 ovarian; 14% in the experiment on IGROV1 ovarian. In addition, the growth in the experiment with OVCAR-3 ovarian is -58.3% (active); in the experiment with HS 578T breast it was -4.87% (active); in the experiment with NCI/ADR-RES ovarian, -27.6% (active); in the experiment on T-47D breast it was 24.2%; in the experiment with BT-549 breast, 21.6%; with MDA-MB-435 melanoma it was -55% (active). The growth was 9.82% (active) with SW-620 colon; 2.1% (active) with MCF7 breast; -80.1% (active) with HCT-116 colon; 31.5% in the experiment with HCC-2998 colon; -1.1% (active) with KM12 colon.
For the compound `Cn1cc(-c2csc(-c3c[nH]c4ccccc34)n2)c2ccnc(Cl)c21`, the growth in the experiment on RPMI-8226 leukemia is 53.8%; with OVCAR-8 ovarian, 78.3%; in the experiment on OVCAR-5 ovarian, 127%; with OVCAR-4 ovarian it was 48.5%; in the experiment on SK-OV-3 ovarian it was 93.9%; in the experiment with IGROV1 ovarian it was 91.8%. Moreover, the growth was 81% in the experiment on OVCAR-3 ovarian; 80.8% in the experiment on HS 578T breast; 81.8% in the experiment on NCI/ADR-RES ovarian; 18.4% in the experiment on T-47D breast; 93.8% with BT-549 breast; 75.7% in the experiment with MDA-MB-435 melanoma. Moreover, the growth in the experiment with MCF7 breast was 30.3%; in the experiment with HCT-116 colon it was 59.4%; in the experiment with HCC-2998 colon, 92.4%; in the experiment with KM12 colon it was 58.9%.
Turning to `Cn1ccnc1C(=O)/C=C/c1ccc(CC(=O)Nc2ccc(F)cc2)cc1`, the growth in the experiment on RPMI-8226 leukemia is 1.1% (active); in the experiment with OVCAR-8 ovarian, 12.7%; in the experiment on OVCAR-5 ovarian it was 65.5%; in the experiment on OVCAR-4 ovarian, 30.3%; in the experiment on SK-OV-3 ovarian, 85.4%; in the experiment with IGROV1 ovarian, 39.3%. Besides, the growth with OVCAR-3 ovarian was 6.19% (active); in the experiment on HS 578T breast, 57.7%; in the experiment with NCI/ADR-RES ovarian, 21.7%; in the experiment on T-47D breast, 28.8%; in the experiment on BT-549 breast, 23.6%; in the experiment with SW-620 colon, 10.1%. Also, the growth was 28% with MCF7 breast, 4.94% (active) with HCT-116 colon, 85.4% in the experiment on HCC-2998 colon and 6.52% (active) in the experiment on KM12 colon.
Consider `CCCCCCCCO/N=C\c1c2c(O)c3c(O)c(C)c4c(c3c1O)C(=O)C(C)(O/C=C\C(OC)C(C)C(OC(C)=O)C(C)C(O)C(C)C(O)C(C)/C=C\C=C(\C)C(=O)N2)O4` (stereo not drawn), for which the growth in the experiment with RPMI-8226 leukemia was 9.95% (active); with OVCAR-8 ovarian it was 24%; in the experiment on OVCAR-5 ovarian, 48.8%; in the experiment with OVCAR-4 ovarian, 29.4%; with SK-OV-3 ovarian it was 30.5%; with IGROV1 ovarian it was 23.4%. In addition, the growth with OVCAR-3 ovarian was 22.2%; in the experiment with HS 578T breast, -2.52% (active); with NCI/ADR-RES ovarian, 32.1%; in the experiment with T-47D breast, 30.5%; with BT-549 breast it was 45.9%; in the experiment on SW-620 colon it was 15.1%. Moreover, the growth is 21.7% in the experiment with MCF7 breast, 11.6% in the experiment on HCT-116 colon, 14.7% with HCC-2998 colon and 17.1% in the experiment on KM12 colon.
Take `Cc1nc2sccn2c1-c1nc2sccn2c1/C=C1/C(=O)Nc2ccccc21`: the growth was 20.1% in the experiment with RPMI-8226 leukemia; 52.1% in the experiment with OVCAR-8 ovarian; 41.8% in the experiment with OVCAR-5 ovarian; 63.6% in the experiment with OVCAR-4 ovarian; 31.2% in the experiment on SK-OV-3 ovarian; -15.5% (active) in the experiment with IGROV1 ovarian. Moreover, the growth is -30.9% (active) in the experiment with OVCAR-3 ovarian; 31.8% with HS 578T breast; 47.9% in the experiment on NCI/ADR-RES ovarian; 27.6% in the experiment on T-47D breast; 36% in the experiment on BT-549 breast; -63.8% (active) in the experiment with MDA-MB-435 melanoma. Moreover, the growth in the experiment with SW-620 colon was 9.78% (active); with MCF7 breast, 10.6%; in the experiment with HCT-116 colon, 24.1%; with HCC-2998 colon, 66.8%; in the experiment with KM12 colon, 12.5%.
For `COc1ccc(/C=C/C(=O)Nc2cc(/C=C\c3cc(OC)c(OC)c(OC)c3)cc(OC)c2OC)cc1OC`, the growth was 30.7% in the experiment with RPMI-8226 leukemia; 34.2% in the experiment on OVCAR-8 ovarian; 63.2% in the experiment with OVCAR-5 ovarian; 47.7% in the experiment on OVCAR-4 ovarian; 11.6% in the experiment on SK-OV-3 ovarian; 40.1% with IGROV1 ovarian. Further, the growth with OVCAR-3 ovarian was 12.2%; with HS 578T breast it was 29%; in the experiment with NCI/ADR-RES ovarian it was -11.2% (active); in the experiment with T-47D breast, 6.43% (active); in the experiment with BT-549 breast it was 8.93% (active); in the experiment with MDA-MB-435 melanoma, -35% (active). The growth is 16.8% in the experiment on MCF7 breast, 19.2% in the experiment on HCT-116 colon, 55.6% in the experiment on HCC-2998 colon and 17.1% with KM12 colon.
Take `COc1ccc(C(=O)CC#N)cc1`: the growth is 110% in the experiment on RPMI-8226 leukemia; 103% in the experiment with OVCAR-8 ovarian; 105% in the experiment with OVCAR-5 ovarian; 107% in the experiment with OVCAR-4 ovarian; 112% in the experiment on SK-OV-3 ovarian; 123% in the experiment on IGROV1 ovarian. For the same compound, the growth in the experiment on OVCAR-3 ovarian was 112%; in the experiment on HS 578T breast it was 110%; with NCI/ADR-RES ovarian, 111%; in the experiment with T-47D breast, 104%; in the experiment on BT-549 breast it was 107%; in the experiment on MDA-MB-435 melanoma, 132%. In addition, the growth with SW-620 colon was 107%; in the experiment on MCF7 breast, 96.7%; in the experiment on HCT-116 colon, 106%; in the experiment with HCC-2998 colon it was 112%; in the experiment with KM12 colon, 108%.
In the case of `CC1(C)CC[C@]2(C(=O)O)CC[C@]3(C)C(=CC[C@@H]4[C@@]5(C)Cc6c([nH]c7ccccc67)C(C)(C)[C@@H]5CC[C@]43C)[C@@H]2C1`, the growth in the experiment with RPMI-8226 leukemia is 23.2%; in the experiment with OVCAR-8 ovarian, 35%; with OVCAR-5 ovarian, 80.9%; in the experiment with OVCAR-4 ovarian, 36.8%; in the experiment on SK-OV-3 ovarian, 62.4%; in the experiment with IGROV1 ovarian it was 58%. Besides, the growth with OVCAR-3 ovarian was 37.2%; with HS 578T breast it was 75.2%; with NCI/ADR-RES ovarian, 34.2%; in the experiment with T-47D breast, 49.5%; with BT-549 breast, 61.5%; with MDA-MB-435 melanoma, 79.3%. Moreover, the growth is 23.1% in the experiment on SW-620 colon; 19.4% in the experiment on MCF7 breast; 8.26% (active) in the experiment on HCT-116 colon; 38.7% in the experiment with HCC-2998 colon; 17.7% in the experiment with KM12 colon.
Turning to `N#Cc1c(-c2cccc([N+](=O)[O-])c2)nc(SCC(=O)c2ccc(Cl)cc2)[nH]c1=O`, the growth in the experiment on RPMI-8226 leukemia is 102%; in the experiment with OVCAR-8 ovarian, 99.3%; with OVCAR-5 ovarian, 102%; with OVCAR-4 ovarian, 102%; in the experiment with SK-OV-3 ovarian, 95.4%; with IGROV1 ovarian, 104%. Further, the growth in the experiment with OVCAR-3 ovarian was 103%; in the experiment with HS 578T breast, 97.6%; with NCI/ADR-RES ovarian, 97.2%; in the experiment on T-47D breast, 105%; in the experiment with BT-549 breast, 99.7%; with MDA-MB-435 melanoma, 100%. The growth was 105% in the experiment with MCF7 breast, 105% in the experiment on HCT-116 colon, 106% with HCC-2998 colon and 99.4% in the experiment with KM12 colon.
